SMILES strings stand for the structures. Inconclusive results are not listed. Entries that show only a call come without a potency. Activity calls are given as the source filed them. Calls follow the shape of the dose curve; as a rule, active = well fitted activation curve with a large enough effect; inconclusive = small, poorly fitted or top-dose-only effect; inactive = no such curve, though single readings can be large or run the other way.
Potency is read from the fitted curve at half-maximal effect.

The target of the test is Relaxin receptor 1 (Homo sapiens) (UniProt Q9HBX9). The experiment in a line: qHTS Assay for Agonists of the Relaxin Receptor RXFP1: RXFP1 Hit Validation. Also: nearly all actives have a fitted effect of over 65% in size.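 As to activation: cAMP rise lowers the TR-FRET signal in lysed cells with PDE4 inhibitor present.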 The note with it: HEK293T-RXFP1 cAMP TR-FRET, 30 min; series mostly up to 115 µM. (In general: qHTS replaces the single test concentration by a dilution series.)
Chain of Relaxin receptor 1 (Homo sapiens) (Q9HBX9 whole entry, looked up): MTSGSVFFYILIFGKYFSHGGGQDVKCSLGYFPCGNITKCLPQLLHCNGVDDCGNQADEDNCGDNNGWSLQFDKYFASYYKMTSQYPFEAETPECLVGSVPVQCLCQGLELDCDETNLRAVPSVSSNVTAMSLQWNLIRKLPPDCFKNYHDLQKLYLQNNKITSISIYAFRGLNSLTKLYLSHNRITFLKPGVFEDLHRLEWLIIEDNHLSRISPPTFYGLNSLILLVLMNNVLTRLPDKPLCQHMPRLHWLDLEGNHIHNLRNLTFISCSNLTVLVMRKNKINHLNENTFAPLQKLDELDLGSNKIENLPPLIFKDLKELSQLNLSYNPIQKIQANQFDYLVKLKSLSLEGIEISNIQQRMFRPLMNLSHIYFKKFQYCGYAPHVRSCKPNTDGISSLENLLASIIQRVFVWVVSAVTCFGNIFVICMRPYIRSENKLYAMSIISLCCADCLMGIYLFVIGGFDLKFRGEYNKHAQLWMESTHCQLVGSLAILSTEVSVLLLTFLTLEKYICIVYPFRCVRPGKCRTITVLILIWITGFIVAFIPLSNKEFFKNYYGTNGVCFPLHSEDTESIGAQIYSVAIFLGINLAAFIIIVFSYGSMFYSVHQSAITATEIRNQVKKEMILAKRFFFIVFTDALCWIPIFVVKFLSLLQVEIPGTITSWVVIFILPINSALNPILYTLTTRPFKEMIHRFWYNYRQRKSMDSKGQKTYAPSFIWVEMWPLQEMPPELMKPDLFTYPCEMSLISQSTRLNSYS
On to `CCCC(=O)Nc1ncnc2c1ncn2[C@@H]1O[C@@H]2COP(=O)(O)O[C@H]2[C@H]1OC(=O)CCC`, for which the Potency is 0.774 µM (active).

As to `Cn1c(N)c(C(=O)CSc2nn(-c3ccc(F)cc3)c(=S)s2)c(=O)n(C)c1=O`, the Potency was 21.8 µM (active).

Turning to `Cc1cccc(NC(=O)c2ccccc2NC(=O)C2CCCCC2)c1C`, the Potency entry is “inactive”.

On to `O=C(Nc1ccccc1C(=O)N1CCOCC1)c1ccco1`, for which the Potency result is “inactive”.

Turning to `Cn1c(=O)c2c(nc(SCC(=O)N3CCOCC3)n2C)n(C)c1=O`, the Potency entry is “inactive”.

Consider `CCN(CC)CCCCCC(=O)Nc1ccccc1C(=O)Nc1ccccc1`, for which the Potency entry is “inactive”.

As to `O=C(Nc1ccccc1C(=O)Nc1ccccc1C(=O)NCc1ccco1)c1ccco1`, the Potency was 21.9 µM (active).

As for `CN(C)CCCn1c(SCC(=O)Nc2nc(-c3cccc(Br)c3)cs2)nc2ccccc2c1=O`, the Potency entry was “inactive”.

For the molecule `N#C/C(=C\c1c(N2CCC(C(N)=O)CC2)nc2ccccn2c1=O)C(=O)NC1CCCCC1`, the Potency entry was “inactive”.

As for `c1ccc(-c2nnc(-c3ccccn3)c(-c3ccccn3)n2)nc1`, the Potency entry is “inactive”.

Take `CCOC(=O)CSc1nc(=O)n2cc(C)ccc2n1`: the Potency entry is “inactive”.

Consider `COc1ccc(CN2C(=O)c3cccnc3C2=O)cc1S(=O)(=O)NC1CCCCC1`, for which the Potency was 38.9 µM (active).

On to `O=C(O)CNC(=O)c1ccccc1NC(=O)c1ccco1`, for which the Potency result was “inactive”.

For `O=C(Nc1ccccc1C(=O)NCc1ccc(Cl)cc1)c1ccco1`, the Potency result is “inactive”.

Turning to `CC(C)c1ccccc1NC(=O)c1ccccc1NC(=O)C1CCCCC1`, the Potency entry was “inactive”.

Turning to `CC(=O)Nc1ccc(NC(=O)CSc2ccc3nnc(-c4ccccn4)n3n2)cc1`, the Potency entry is “inactive”.

Take `COC(=O)Cn1cnc2c(C#N)c3n(c2c1=O)CCCC3`: the Potency is 24.5 µM (active).

Turning to `Cc1cc(C)nc(NS(=O)(=O)c2ccc(N3C(=O)c4ccccc4C3=O)cc2)n1`, the Potency is 29.8 µM (active).

With `Cc1cc2nc3ccc(=[N+](C)C)cc-3sc2cc1N`, the Potency result was “inactive”.

As for `Cn1c(N)c(C(=O)CSc2nnc(NC3CCCCC3)s2)c(=O)n(C)c1=O`, the Potency entry is “inactive”.

Regarding `O=C(O)c1cc(-c2ccco2)nc2ccc(Br)cc12`, the Potency was 19.4 µM (active).

Consider `Cc1cccc2cc(C#N)c(SCC(=O)NCc3cccs3)nc12`, for which the Potency is 17.3 µM (active).

On to `CC1CCCCN1C(=O)c1ccccc1NC(=O)c1ccco1` (stereo unspecified), for which the Potency entry was “inactive”.

For the molecule `COCCNC(=O)C(OC(=O)c1nsc(Cl)c1Cl)C(C)C` (stereo unspecified), the Potency result was “inactive”.

For the molecule `CC1C/C(=N\NC(N)=S)c2cc(Cl)ccc2S1` (stereo unspecified), the Potency result was “inactive”.

On to `CCc1ccc2n(-c3ccc(OC)cc3)c([S-])c(C(=O)Nc3cc(C)cc(C)c3)[n+]2c1`, for which the Potency was 24.5 µM (active).

Regarding `O=C(Nc1ccccc1C(=O)O)c1ccc(NC(=O)C2CC2)cc1`, the Potency result was “inactive”.

`O=C(Nc1ccccc1C(=O)NCCc1ccccc1)c1ccco1`: the Potency entry is “inactive”.

In the case of `COc1cc(-c2nnc(SCC(=O)N(C)C3CCS(=O)(=O)C3)o2)cc(OC)c1OC` (stereo unspecified), the Potency entry is “inactive”.

For `Cc1ccc(CNC(=O)CCc2nnc3ccc(N4CCC5(CC4)OCCO5)nn23)cc1`, the Potency result is “inactive”.

For the molecule `Cc1cc(C)n(C(=O)CCCn2cc([N+](=O)[O-])cn2)n1`, the Potency entry is “inactive”.

In the case of `O=c1oc2cc(O)c(Cl)cc2c2ccccc12`, the Potency is 6.9 µM (active).

Take `CC(=O)C1C(c2ccccc2)c2c(noc2C)CC1(C)O` (stereo unspecified): the Potency entry was “inactive”.

Consider `Cc1cc(C)c(NC(=O)CS(=O)CC(=O)Nc2ccc(F)cc2F)c(C)c1` (stereo unspecified), for which the Potency result is “inactive”.

Take `O=C(O)c1ccc(N2C(=O)c3cccc4c(C(=O)O)ccc(c34)C2=O)cc1`: the Potency entry is “inactive”.

With `O=C(Nc1ccccc1C(=O)NCc1ccco1)c1ccco1`, the Potency result was “inactive”.

(Values after PubChem BioAssay AID489012 (National Center for Advancing Translational Sciences (NCATS), 2010).)
